The list is not random: actives were taken first. Their share in the collection is about 0.87%.
FEN1 inh-1 = qHTS Assay for the Inhibitors of Human Flap endonuclease 1 (FEN1); Potency, µM (top dose mostly 114 µM), for the others: at the highest dose activity change, negative = inhibition, hits mostly inhibitors; 390,000 compounds, 0.35% hits; Recombinant FEN1 flap cleavage, fluorescence, 15 min; also: % is scaled to controls: 0 for no effect and ±100 for the full control effect; nearly all actives have a fitted effect of over 65% in size
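Enzyme 10 nM, 15 min RT preincubation with compound; start with substrate 50 nM final; reads at 0 and 15 min; qHTS titration, four-parameter Hill fit.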
BLM inh = qHTS Assay for Inhibitors of Bloom's syndrome helicase (BLM); recombinant BLM DNA unwinding, fluorescence dequenching; Potency, µM (titrated, usually from 56.1 µM), without a hit: at the top dose activity change, negative = inhibition, actives largely listed as inhibitors; 350,000 compounds, 0.2% hits; AID 2528, 2010;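 also: plate controls were vehicle for no effect and no enzyme for full effect; nearly all actives have a fitted effect of over 35% in size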
WRN helicase inh = qHTS for Inhibitors of WRN Helicase. WRN helicase unwinding, fluorescent forked duplex, kinetic. Potency, µM (highest dose often 114 µM), for inactives: top-dose activity change, negative = inhibition, most hits filed as inhibitors. 360,000 compounds, 0.46% hits; also: % is scaled to controls: 0 for no effect and ±100 for the full control effect; nearly all actives have a fitted effect of over 55% in size
Target sequence (Q14191 whole entry, looked up): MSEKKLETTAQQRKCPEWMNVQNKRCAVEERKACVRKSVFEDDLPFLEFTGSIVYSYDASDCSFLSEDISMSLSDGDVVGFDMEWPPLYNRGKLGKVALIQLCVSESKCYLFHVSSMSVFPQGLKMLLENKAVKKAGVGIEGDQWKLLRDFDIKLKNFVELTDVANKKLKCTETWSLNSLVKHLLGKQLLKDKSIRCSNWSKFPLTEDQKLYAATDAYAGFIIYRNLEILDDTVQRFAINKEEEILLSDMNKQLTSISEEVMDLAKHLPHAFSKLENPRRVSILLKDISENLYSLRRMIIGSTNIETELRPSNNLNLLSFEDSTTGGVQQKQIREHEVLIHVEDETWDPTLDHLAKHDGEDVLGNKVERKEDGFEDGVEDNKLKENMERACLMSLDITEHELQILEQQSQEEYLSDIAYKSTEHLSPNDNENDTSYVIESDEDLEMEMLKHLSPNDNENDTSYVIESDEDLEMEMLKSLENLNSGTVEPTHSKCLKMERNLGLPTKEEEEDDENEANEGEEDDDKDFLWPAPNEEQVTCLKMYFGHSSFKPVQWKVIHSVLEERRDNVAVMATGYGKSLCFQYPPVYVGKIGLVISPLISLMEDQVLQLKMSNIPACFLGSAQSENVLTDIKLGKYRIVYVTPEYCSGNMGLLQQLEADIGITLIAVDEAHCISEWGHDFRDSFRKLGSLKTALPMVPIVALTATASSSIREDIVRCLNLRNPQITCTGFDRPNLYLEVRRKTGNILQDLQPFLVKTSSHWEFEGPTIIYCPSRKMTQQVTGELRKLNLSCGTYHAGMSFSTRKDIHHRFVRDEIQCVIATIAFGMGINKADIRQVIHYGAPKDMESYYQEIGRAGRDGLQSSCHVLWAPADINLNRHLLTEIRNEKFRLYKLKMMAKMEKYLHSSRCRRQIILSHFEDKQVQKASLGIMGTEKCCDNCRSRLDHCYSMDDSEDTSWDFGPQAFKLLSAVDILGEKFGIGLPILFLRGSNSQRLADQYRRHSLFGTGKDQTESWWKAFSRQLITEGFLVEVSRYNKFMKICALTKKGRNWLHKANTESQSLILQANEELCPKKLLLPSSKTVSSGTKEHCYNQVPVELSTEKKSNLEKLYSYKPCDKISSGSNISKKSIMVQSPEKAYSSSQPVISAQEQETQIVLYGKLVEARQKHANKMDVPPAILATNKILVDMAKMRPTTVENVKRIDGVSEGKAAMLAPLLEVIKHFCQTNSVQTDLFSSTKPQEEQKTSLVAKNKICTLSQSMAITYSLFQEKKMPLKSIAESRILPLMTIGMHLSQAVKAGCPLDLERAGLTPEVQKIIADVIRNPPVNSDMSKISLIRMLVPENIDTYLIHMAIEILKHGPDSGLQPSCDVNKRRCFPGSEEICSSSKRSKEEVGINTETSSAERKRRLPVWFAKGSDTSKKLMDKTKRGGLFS
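Screening of the MLSMR collection measured strand separation of a quenched forked DNA duplex (100 nM) by 20 nM WRN with 2 mM ATP, all final. Compounds were preincubated with enzyme 15 min at room temperature.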
RECQ1 inh = qHTS Assay for Inhibitors of RecQ-Like Dna Helicase 1 (RECQ1); ATP-dependent DNA helicase Q1 (Homo sapiens), P46063; RECQ1 DNA unwinding, red fluorescence kinetic read; Potency, µM (doses to about 57.3 µM), inactives show at the highest dose activity, negative = inhibition, usual class: inhibitors; 240,000 compounds, 0.54% hits; AID 2549, 2010;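 also: plate controls were vehicle for no effect and no enzyme for full effect; nearly all actives have a fitted effect of over 30% in size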
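RECQ1T1 50 nM; forked duplex (20 bp + 30-nt ss tails) 200 nM, ATP 2 mM final; pH 8.0, 2 mM MgCl2, 2.5 ug/ml poly(dI-dC); 15 min compound preincubation; discontinuous kinetic read over 2 h at RT.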
APEX1 inh = qHTS Assay for Inhibitors of the Human Apurinic/apyrimidinic Endonuclease 1 (APE1); DNA repair nuclease/redox regulator APEX1 (Homo sapiens), P27695; AID 2517, 2012; 350,000 compounds, 0.35% hits; recombinant APE1, TAMRA/BHQ-2 abasic DNA cleavage fluorescence; Potency, µM (highest dose often 65.8 µM), for the others: at the top dose activity change, negative = inhibition, hits mostly inhibitors;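 also: plate controls were vehicle for no effect and reference inhibitor for full effect; nearly all actives have a fitted effect of over 55% in size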
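Incision of a quenched TAMRA/BHQ-2 THF abasic-site duplex (50 nM) by 0.75 nM APE1, after 15 min compound preincubation, measured as fluorescence increase over three 60 s reads. Values normalized to buffer, DMSO and NSC13755 control wells.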
FEN1 inh-2 = qHTS Assay for the Inhibitors of FEN1: Confirmatory Assay for Cherry-picked Compounds; shares compounds with FEN1 inh-1; FEN1 flap cleavage, TAMRA/BHQ2 fluorogenic DNA substrate; Potency, µM, most hits filed as inhibitors; 880 compounds, 79% hits; also: nearly all actives have a fitted effect of over 60% in size
Starred values were filed as active, the others as inactive; i = inactive; ? = inconclusive; . = no result given; [ ] = remark or other dose. Calls follow the shape of the dose curve; as a rule, active = well fitted curve in the direction sought with a large enough effect; inconclusive = small, poorly fitted or top-dose-only effect, or another doubt; inactive = no such curve, though single readings can be large; an effect the other way counts as inactive or inconclusive. Potency is read from the fitted curve at half-maximal effect.

SMILES	FEN1 inh-1	BLM inh	WRN helicase inh	RECQ1 inh	APEX1 inh	FEN1 inh-2
COc1cc(/C=C2/SC(=S)N(Cc3ccccc3)C2=O)ccc1O	?	-20%	8.9µM*	.	-8%	85*
CCOc1ccc(S(=O)(=O)NCCSCc2ccco2)cc1	-11%	-8%	-27%	-10%	6%	.
C=Nc1ccc(/C=C/c2ccnc3ccccc23)cc1	-20%	.	.	.	.	.
c1ccc(N2CCN(c3nc(-c4cccs4)nc4ccccc34)CC2)cc1	-12%	-6%	-7%	-4%	?	.
CN1\C(=C/C=C/C=C/C=[N+](C)C)C(C)(C)c2ccccc21	89µM*	28µM*	4.2µM*	25µM*	?	85*
Cc1ccc(S(=O)(=O)ON2C(=O)c3cccc4cccc(c34)C2=O)cc1	18µM*	0%	11%	-1%	-1%	38*
CCOC(=O)COc1cc(C)c(Cl)cc1C(=O)c1ccn2nc(-c3ccc(OC)cc3)cc2n1	-10%	-6%	.	.	.	.
COc1cc(/C=C2\SC(=Nc3ccc(Cl)c(C(=O)O)c3)NC2=O)c(Br)c(Br)c1O	25µM*	-3%	?	.	?	38*
Cc1cc2c(=Cc3ccc(N(C)C)cc3)c3ccccc3n2[n+]1C	14µM*	.	35µM*	.	.	27*
Cc1cccc2c(N)c3c(nc12)CCCC3 (tested in a mixture with another compound)	?	43%	13%	i	?	.
O=C(O)c1ccc(-c2ccc(/C=c3/sc4nc5ccccc5n4c3=O)o2)cc1Cl	13µM*	?	?	.	9.5µM*	?
O=C(CCCn1c(=O)c2ccccc2n(Cc2cccc(F)c2)c1=O)NCc1ccccc1Cl	0%	-4%	.	.	.	.
CC1=NN(c2ccccc2)C(=O)C1	?	-7%	9%	-14%	?	.
NC[C@@H]1CC[C@@H](N)[C@@H](O[C@H]2[C@H](O)[C@@H](O[C@H]3O[C@H](CO)[C@@H](O)[C@H](N)[C@H]3O)[C@H](N)C[C@@H]2N)O1	.	.	.	.	1%	.
COc1ccc(-c2nnc(SCC(=O)Nc3cc(OC)ccc3OC)nc2-c2ccc(OC)cc2)cc1	-14%	-6%	.	.	.	.
Cc1ccc(C)n1-c1cccc(C(=O)O)c1	.	?	.	?	1.8µM*	21*
COc1ccc(/C=C/C(=O)NCc2ccccn2)cc1	2%	1%	-2%	-42%	0%	.
CC1CCCC(C)N1C(=O)COC(=O)c1ccc([N+](=O)[O-])o1 (centres undefined)	?	.	-3%	.	-41%	15*
Cc1ccccc1/C=N/Nc1nc2ccccc2c(=O)n1O	40µM*	-8%	-12%[57.1 µM]	-7%	0%	43*
CCOc1ccc(C(=O)NCCc2csc(-c3cccnc3)n2)cc1	2%	2%	.	.	.	.
CCOC(=O)C1CCN(C(=O)COC(=O)c2ccc([N+](=O)[O-])o2)CC1	?	.	16%	.	-37%	11*
CC(OC(=O)c1ccc([N+](=O)[O-])o1)C(=O)NC1CCCCC1C (centres undefined)	13µM*	.	6%	.	-36%	6*
COc1cc2ccc(=O)oc2cc1O	22%	-1%	-1%	?	58%	.
Cn1c(N)c(C(=O)CSc2nnc(-c3c[nH]c4ccccc34)n2C2CC2)c(=O)[nH]c1=O	20µM*	.	?	.	?	43*
O=C(NCc1ccc2c(c1)OCO2)c1cccc2c1C(=O)N(C1CCCCC1)C2	-15%	4%	-1%	4%	-1%	.
SMILES	FEN1 inh-1	BLM inh	WRN helicase inh	RECQ1 inh	APEX1 inh	FEN1 inh-2
NS(=O)(=O)c1ccc(N=Nc2c(O)c(C(=O)O)cc3ccccc23)cc1	?	-13%	-9%[11.6 µM]	-23%	-7%	?
NS(=O)(=O)c1ccc(NC(=O)Cn2nc(C(=O)O)c3ccccc3c2=O)cc1	0%	1%	-1%	.	-6%	.
Cc1ccc2oc(=O)c(/C=C(\O)C(C)(C)C)nc2c1	50µM*	0%	-8%	-25%	17%	34*
COc1cc(OC)c(OC)cc1/C=c1\[nH]c(=O)/c(=C/c2cc(OC)c(OC)cc2OC)[nH]c1=O	-5%	.	.	.	.	.
COc1cc(/C=C2\SC(=S)N(NC(=O)c3ccccc3OC)C2=O)ccc1O	?	?	16µM*	.	-16%	?
CC(C)OC(=O)/C(C#N)=C/c1ccc(-c2ccc(SC(F)F)cc2)o1	-6%	-6%	-4%	8%	4%	.
COc1cc(C2C(=O)N(C3CCCCCC3)CC(=O)N2CCC2=CCCCC2)ccc1OC(C)C (centres undefined)	4%	-2%	.	.	.	.
c1ccc(-c2cc(-c3ccccc3)c3c(n2)-c2ccccc2OC3)cc1	-15%	-4%	.	.	.	.
O=C(c1ccc(F)cc1)N1CCCC(c2nc(-c3ccncc3)no2)C1 (centres undefined)	-10%	.	-3%	.	6%	.
COc1cc(/C=C2/SC(=S)N(c3c(C)n(C)n(-c4ccccc4)c3=O)C2=O)ccc1O	?	-9%	?	22µM*	-10%	?
Cn1ccnc1SCC(=O)Nc1cc(Cl)ccc1Cl	-5%	0%	.	.	.	.
CN(C)CCCNc1ncnc2sc(-c3ccccc3)cc12	?	39%	-16%	10%	-5%	?
Cn1c(N)c(C(=O)COC(=O)c2ccc([N+](=O)[O-])o2)c(=O)n(C)c1=O	?	-4%	-2%	-6%	-6%	8.5*
COc1cccc(-n2c(C)c3c(OC)cccc(=O)c3c2C)c1	-11%	-8%	-20%	-11%	-6%	.
CCOc1ccccc1NC(=O)CSc1nc2ccccc2c2nc(CCn3cncc3C)nn12	-25%	-5%	.	.	.	?
O=C(O)c1cc(NC(=O)c2ccc([N+](=O)[O-])cc2)cc(NC(=O)c2ccc([N+](=O)[O-])cc2)c1	?	-14%	-2%[11.6 µM]	.	-9%	?
CC1=[N+](C)c2c(ccc3cccnc23)C1(C)C	45µM*	36%	56µM*	?	?	43*
NCCCN(Cc1ccccc1)c1ccc(Br)cn1	-5%	.	.	.	.	.

Screening data as filed in PubChem BioAssay.
